Data published in PubChem BioAssay AID1159580 (chemical genetic matrix, 2015).
Where “and” joins values, the source holds several entries; their conditions need not be identical. Equal values may be shown once. About 2,000 (36%) of roughly 5,500 compounds were called active. Inconclusive results (about 18%) are left out. Rule as the data show it: active = normalized growth mostly below about 0.91 (no sharp cut-off); inconclusive = no clear call, values can overlap the other calls; inactive = mostly above about 0.92. This is one part of the list.

Test: chemical genetic growth profiling, strain panel (AID 1159580);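 also: tested at 20 µM; growth read once vehicle control cultures reached saturation at 30 °C; 1 = growth at the plate median or of vehicle wells; lower values mean less growth of the strain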
Conditions: S. cerevisiae deletion strains, growth OD

Measured: normalized growth

CO[C@]12C[C@@H](COC(=O)c3cncc(Br)c3)CN(C)[C@@H]1Cc1cn(C)c3cccc2c13
inactive: locus YAL013W, strain DEP1, stronger effect = lower value 1.01 | locus YAL021C, strain ccr4, stronger effect = lower value 0.973 | locus YAL026C, strain drs2, stronger effect = lower value 1 | locus YAL030W, strain snc1, stronger effect = lower value 1 | locus YBL061C, strain skt5, stronger effect = lower value 0.996 | locus YBR009C, strain hhf1, stronger effect = lower value 0.991 | locus YBR021W, strain FUR4, stronger effect = lower value 0.913 | locus YBR023C, strain chs3, stronger effect = lower value 0.979 | locus YBR171W, strain sec66, stronger effect = lower value 0.983 | locus YBR229C, strain ROT2, stronger effect = lower value 1 | locus YBR231C, strain swc5, stronger effect = lower value 0.951 | locus YBR279W, strain paf1, stronger effect = lower value 0.998 | locus YCL011C, strain gbp2, stronger effect = lower value 0.983 | locus YCL016C, strain dcc1, stronger effect = lower value 0.998 | locus YCL029C, strain bik1, stronger effect = lower value 1.02 | locus YCL069W, strain vba3, stronger effect = lower value 0.998 | locus YCR088W, strain abp1, stronger effect = lower value 1 | locus YDL005C, strain med2, stronger effect = lower value 0.979 | locus YDL035C, strain GPR1, stronger effect = lower value 0.99 | locus YDL040C, strain nat1, stronger effect = lower value 0.995 | locus YDL074C, strain BRE1, stronger effect = lower value 0.978 | locus YDL101C, strain DUN1, stronger effect = lower value 1.01 | locus YDL134C, strain PPH21, stronger effect = lower value 0.995 | locus YDL185W, strain tfp1, stronger effect = lower value 1 | locus YDL192W, strain arf1, stronger effect = lower value 1.01 | locus YDR001C, strain nth1, stronger effect = lower value 0.994 | locus YDR069C, strain doa4, stronger effect = lower value 0.966 | locus YDR101C, strain arx1, stronger effect = lower value 1 | locus YDR137W, strain rgp1, stronger effect = lower value 1.12 | locus YDR150W, strain NUM1, stronger effect = lower value 0.999 | locus YDR159W, strain sac3, stronger effect = lower value 1.01 | locus YDR162C, strain NBP2, stronger effect = lower value 1 | locus YDR195W, strain ref2 0.943 | locus YDR297W, strain sur2, stronger effect = lower value 0.987 | locus YDR318W, strain mcm21, stronger effect = lower value 1 | locus YDR334W, strain swr1, stronger effect = lower value 1 | locus YDR335W, strain msn5, stronger effect = lower value 0.986 | locus YDR388W, stronger effect = lower value 1 | locus YDR392W, strain spt3, stronger effect = lower value 0.93 | locus YDR502C, strain sam2, stronger effect = lower value 1 | locus YEL003W, strain gim4, stronger effect = lower value 0.988 | locus YEL037C, strain rad23, stronger effect = lower value 0.995 | locus YEL061C, strain CIN8 (second series), stronger effect = lower value 0.987 | locus YEL061C, strain CIN8, stronger effect = lower value 0.997 | locus YER015W, strain faa2, stronger effect = lower value 0.996 | locus YER016W, strain bim1, stronger effect = lower value 1 | locus YER110C, stronger effect = lower value 1.01 | locus YER111C, strain swi4, stronger effect = lower value 1.01 | locus YER155C, strain BEM2 (second series), stronger effect = lower value 0.912 | locus YER155C, strain BEM2, stronger effect = lower value 0.998 | locus YER167W, strain BCK2, stronger effect = lower value 1 | locus YFR010W, strain ubp6, stronger effect = lower value 0.99 | locus YGL078C, strain dbp3, stronger effect = lower value 1 | locus YGL086W, strain mad1, stronger effect = lower value 1 | locus YGL167C, strain pmr1, stronger effect = lower value 0.996 | locus YGL173C, strain kem1, stronger effect = lower value 0.989 | locus YGL227W, strain vid30, stronger effect = lower value 0.994 | locus YGL240W, strain doc1, stronger effect = lower value 0.95 | locus YGL248W, strain PDE1, stronger effect = lower value 1.01 | locus YGL253W, strain hxk2, stronger effect = lower value 0.998 | locus YGR078C, strain PAC10, stronger effect = lower value 0.974 | locus YGR135W, strain pre9, stronger effect = lower value 0.993 | locus YGR229C, strain SMI1, stronger effect = lower value 1 | locus YGR252W, strain gcn5, stronger effect = lower value 0.869 | locus YHR013C, strain ard1, stronger effect = lower value 1.02 | locus YHR027C, strain rpn1, stronger effect = lower value 0.988 | locus YHR030C, strain SLT2, stronger effect = lower value 1.01 and 0.979 | locus YHR079C, strain IRE1 (second series), stronger effect = lower value 1.01 | locus YHR079C, strain IRE1, stronger effect = lower value 0.957 | locus YHR094C, strain hxt1, stronger effect = lower value 1 | locus YHR129C, strain ARP1, stronger effect = lower value 1.02 | locus YHR142W, strain chs7, stronger effect = lower value 1.01 | locus YHR200W, strain rpn10, stronger effect = lower value 1 | locus YIL066C, strain RNR3, stronger effect = lower value 1 | locus YIL073C, strain SPO22, stronger effect = lower value 1 | locus YIL125W, strain kgd1, stronger effect = lower value 1.01 | locus YIR030C, strain dcg1, stronger effect = lower value 1.01 | locus YJL092W, strain hpr5, stronger effect = lower value 1 | locus YJL095W, strain BCK1 (second series), stronger effect = lower value 1 | locus YJL095W, strain BCK1, stronger effect = lower value 0.996 and 0.967 | locus YJL115W, strain asf1, stronger effect = lower value 0.991 | locus YJL129C, strain trk1, stronger effect = lower value 0.982 | locus YJL134W, strain LCB3, stronger effect = lower value 1 | locus YJL154C, strain vps35, stronger effect = lower value 0.981 | locus YJL164C, strain tpk1, stronger effect = lower value 0.997 | locus YJL166W, strain qcr8, stronger effect = lower value 0.972 | locus YJL168C, strain set2, stronger effect = lower value 1 | locus YJL187C, strain SWE1 (second series), stronger effect = lower value 1.01 | locus YJL187C, strain SWE1, stronger effect = lower value 0.996 | locus YJR043C, strain POL32, stronger effect = lower value 1.01 | locus YJR066W, strain TOR1, stronger effect = lower value 0.897
